Many of the other results were omitted from the sample, so hits are more common in it than they were.
Chlamy TAG = inducers of triacylglycerol accumulation in Chlamydomonas reinhardtii algae | Chlamydomonas reinhardtii TAG, Nile Red fluorescence, 72 h | calls only at 10 µM (by protocol) | hit rate 0.84% among 44,000 | AID 1159537; call rule not given here;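 note: hits raise Nile Red signal meaning more stored TAG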
* marks the source's active call; other numbers are inactive results; i = inactive; + = active, no number.

SMILES	Chlamy TAG
O=C(Nc1ncc(Cc2ccc(F)cc2)s1)C1CCCO1 (stereo not given)	i
Cc1ccc(OCCCCN2CCCCC2)cc1	i
COc1cccc(N2CCN(C3CCCC(C)C3)CC2)c1 (stereo not given)	+
O=C(CN1CCN(c2ccc([N+](=O)[O-])cc2)CC1)Nc1ccc(F)cc1	i
CNC(=O)C(=O)Nc1ccc(OC)c(Cl)c1	i
COc1ccccc1OC(C)C(=O)Nc1cc(C)ccc1C (stereo not given)	i
COc1ccc(Br)cc1C(=O)Nc1ccc(Cc2ccncc2)cc1	i
CC(=O)c1ccc(N2CCN(C(=O)c3c(F)cccc3F)CC2)c(F)c1	i
CN(C)C(=O)c1ccccc1I	i
COc1ccc(NC(=O)c2ccc(Cl)c(Cl)c2)cc1Cl	i
CCOc1ccccc1C(=O)NC1CC1	+
CCOc1ccc(C(=O)NCCCN(C)C)cc1	i
CCN(CCN(C)C)Cc1cccc(F)c1	i
C=CCc1cc(OC)ccc1OCCCCn1ccnc1	i
CC(=O)c1cccc(NC(=O)CSc2nc(C)cc(C)n2)c1	i
OCCSc1ccc(-c2ccc(SCCO)cc2)cc1	i
COc1ccc(OCCCN2CCCC(C)C2)cc1 (stereo not given)	+
Cc1ccc(OCCn2ccnc2)c(Cl)c1	i
COc1ccc(Br)cc1CN1CCC(N2CCCCC2)CC1	i
c1ccc(CCN2CCN(Cc3ccccc3)CC2)cc1	i
CC(C)(C)c1[nH]nc2c1[C@@H](c1ccccc1[N+](=O)[O-])C(C#N)=C(N)O2	i
O=C(Nc1ccccc1F)c1c(F)c(F)c(F)c(F)c1F	i
Cc1ccc(C(=O)Nc2ccncc2)cc1[N+](=O)[O-]	i
COc1ccc(Br)c(N)c1	i
Cc1ccc(S(=O)(=O)n2ccc(C)n2)cc1	i
SMILES	Chlamy TAG
Cc1ccc(CN(c2ccc(C(=O)NCc3ccncc3)cc2)S(C)(=O)=O)cc1	i
Cc1ccc(S(=O)(=O)Nc2cccc([N+](=O)[O-])c2)cc1	i
CCOc1ccc(C(=O)NCCNC(=O)c2ccc(OCC)cc2)cc1	+
O=C(Nc1cccc([N+](=O)[O-])c1)C1CCN(C(=O)c2ccc(F)cc2)CC1	i
COc1cccc(CN2CCN(Cc3cc(OC)c(OC)c(OC)c3)CC2)c1OC	i
Cc1ccc(Cl)cc1NC(=O)C1C2C=CC(O2)C1C(=O)O (stereo not given)	i
O=C(O)c1ccc(CN2CCN(c3ccc([N+](=O)[O-])cc3)CC2)cc1	i
Cc1ccc(NC(=O)CN2CCN(c3ccc(F)cc3)CC2)cc1	i
Cc1ccc(C)c(N2CCN(C3CCCCCC3)CC2)c1	+
CCCCc1ccc(NC(=O)Cn2cnc3ccccc3c2=O)cc1	i
O=C(Nc1ccccc1C(=O)NCCCCO)c1ccc(Br)cc1	i
OCCN1CCN(C2CCN(CC3CC4C=CC3C4)CC2)CC1 (stereo not given)	i
CN1CCN(CCCOc2cc(Cl)ccc2Cl)CC1	+
C(=C\c1ccccc1)/CN1CCN(C2C3CC4CC(C3)CC2C4)CC1 (stereo not given)	+
Cc1cc(Cl)ccc1OCC(=O)Nc1nnc(CCC(=O)c2ccccc2)s1	i
Cc1ccc(OCCCCN2CCOCC2)c(C)c1	i
Brc1ccc2ncnc(N3CCN(Cc4ccccc4)CC3)c2c1	+
COc1ccc(C2C(C(C)=O)=C(O)C(=O)N2C)cc1OC (stereo not given)	i
Cn1c2c(c(=O)n(C)c1=O)C(c1ccccc1[N+](=O)[O-])C(C#N)=C(N)O2 (stereo not given)	i
COc1cc(CNC2CCC(C)C2)cc(OC)c1 (stereo not given)	i
O=S(=O)(c1ccc(F)cc1)N1CCN(C2CCCCC2)CC1	+
c1ccc2c(c1)CCN(Cc1ccc3c(c1)OCO3)C2	+
O=C(c1ccc(Cl)cc1Cl)n1cnc2ccccc21	i
Clc1cc(Br)ccc1OCCN1CCCC1	i
COc1cc([N+](=O)[O-])ccc1NC(=O)COc1cccc(C)c1	i
SMILES	Chlamy TAG
O=C(NCc1ccncc1)c1cccc(I)c1	i
C#CCN1C(=O)C(=O)c2cc(Br)ccc21	i
O=C(Nc1ccccc1)Nc1ccccc1C(=O)NC1CCCCC1	i
O=[N+]([O-])c1ccc(CNC2CCCC2)cc1	+
CCc1ccccc1NC(=O)CN(c1ccccc1)S(=O)(=O)c1ccccc1[N+](=O)[O-]	i
c1coc(CN2CCN(C3CCCCC3)CC2)c1	+
C(#CC1CC1)CN1CCOCC1	i
Cc1nn(Cc2ccccc2)c2c1C(c1ccccc1[N+](=O)[O-])C(C#N)=C(N)O2 (stereo not given)	i
Cc1ccc(C(=O)NCC(O)c2ccccc2)cc1 (stereo not given)	i
CN(C)c1c(Cl)cnn(-c2ccccc2)c1=O	i
Cn1c(SCC(=O)NCc2ccccc2)nnc1-c1ccc(NC(=O)c2ccccc2F)cc1	i
O=[N+]([O-])c1ccc(CN2CCN(C3CC4CCC3C4)CC2)cc1 (stereo not given)	+
O=C(CN1CCCCC1)Nc1ncc(Cc2ccc(Br)cc2)s1	+
C=CCc1cccc(OC)c1OCCCN1CCN(C)CC1	i
O=S(=O)(c1ccc(F)cc1)n1cccc1	+
CS(=O)(=O)N1CCN(C2C3CC4CC(C3)CC2C4)CC1 (stereo not given)	+
Cc1ccc(OCC(O)CN(C)C)cc1 (stereo not given)	i
COc1ccc(CN2CCN(c3ccccc3Cl)CC2)c(OC)c1OC	i
CC1=C(C#N)C(c2ccc(Cl)cc2)C2=C(CC(C)(C)CC2=O)N1 (stereo not given)	i
O=C(Nc1scc(-c2cccs2)c1C(=O)O)c1cccs1	i
CCOc1ccccc1OCCOc1cccc(C=O)c1	i
COc1cccc(OC)c1C(=O)Nc1ccc([N+](=O)[O-])cc1	i
Cc1ccc2c(c1)C(O)(CC(=O)c1ccc(Br)cc1)C(=O)N2 (stereo not given)	i
O=C(NCc1cccnc1)c1ccc(Cl)cc1	i
Cc1cc(Br)ccc1OCCCCN1CCOCC1	i
SMILES	Chlamy TAG
COc1ccc(CN2CCN(CC3CC4C=CC3C4)CC2)cc1OC (stereo not given)	+
Cc1ccc(OCC(=O)Nc2nc3ccc(S(C)(=O)=O)cc3s2)c(Br)c1	i
CSc1ccc(CN2CCSCC2)cc1	+
N=c1n(CCN2CCCCC2)c2ccccc2n1CC(O)c1cccs1 (stereo not given)	i
O=[N+]([O-])c1ccccc1S(=O)(=O)N1CCN(Cc2ccccn2)CC1	i
O=C(Nc1ccc2oc(-c3ccncc3)nc2c1)c1ccccc1	i
CCN1CCN(C2CCC(C)CC2)CC1 (stereo not given)	+
O=C(NC1CCCCCC1)c1cccc([N+](=O)[O-])c1	i
O=C1C(=O)N(Cc2cccnc2)C(c2ccccc2[N+](=O)[O-])C1=C(O)c1ccccc1 (stereo not given)	i
COc1ccccc1N1CCN(C2CCN(Cc3cccc(Cl)c3)CC2)CC1	+
Nc1nc(N)nc(-c2ccc(I)cc2)n1	i
O=[N+]([O-])c1ccc(C(O)CN2CCc3ccccc32)cc1 (stereo not given)	i
COCCCNC(=O)c1ccc(C)cc1Cl	i
CCCC(=O)Nc1ccc(NC(=O)c2ccc(Br)cc2)cc1	i
COc1ccc(OC)c(C2C(C#N)=C(N)OC3=C2C(=O)CC(c2ccccc2)C3)c1 (stereo not given)	i
CCCN1CCC(N2CCN(S(=O)(=O)c3ccc(F)cc3)CC2)CC1	i
O=C(COc1ccc(Br)cc1Cl)Nc1ccncc1	i
O=[N+]([O-])c1ccc(CN2CCCCCC2)cc1	i
CN(Cc1ccc2c(c1)OCO2)C1CCCCC1	i

Screening data: PubChem BioAssay, DiRusso Lab, Biochemistry Department, University of Nebraska
